# In PubChem BioAssay (NCATS):
# Values without a mark were called inactive. Results filed as inconclusive are left out. A call without a number means that no potency is given here. Calls of active or inactive are those of the source. Unless noted, the call rests on the fitted dose curve; in most records, active means well fitted curve in the direction sought with a large enough effect; inconclusive means small, poorly fitted or top-dose-only effect, or another doubt; inactive means no such curve, though single readings can be large; an effect the other way counts as inactive or inconclusive.
# Columns and labels:
# [1] = target: Glucocorticoid receptor (Homo sapiens) (UniProt P04150); test: GR-GFP Redistribution (AID 450;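 active means compounds whose dose series gives a full or clear partial fitted curve of increased nuclear translocation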; further: potency means the concentration at half of the fitted maximal effect)
# Sequence of Glucocorticoid receptor (Homo sapiens) (P04150 whole entry, looked up, the tested form may be a part): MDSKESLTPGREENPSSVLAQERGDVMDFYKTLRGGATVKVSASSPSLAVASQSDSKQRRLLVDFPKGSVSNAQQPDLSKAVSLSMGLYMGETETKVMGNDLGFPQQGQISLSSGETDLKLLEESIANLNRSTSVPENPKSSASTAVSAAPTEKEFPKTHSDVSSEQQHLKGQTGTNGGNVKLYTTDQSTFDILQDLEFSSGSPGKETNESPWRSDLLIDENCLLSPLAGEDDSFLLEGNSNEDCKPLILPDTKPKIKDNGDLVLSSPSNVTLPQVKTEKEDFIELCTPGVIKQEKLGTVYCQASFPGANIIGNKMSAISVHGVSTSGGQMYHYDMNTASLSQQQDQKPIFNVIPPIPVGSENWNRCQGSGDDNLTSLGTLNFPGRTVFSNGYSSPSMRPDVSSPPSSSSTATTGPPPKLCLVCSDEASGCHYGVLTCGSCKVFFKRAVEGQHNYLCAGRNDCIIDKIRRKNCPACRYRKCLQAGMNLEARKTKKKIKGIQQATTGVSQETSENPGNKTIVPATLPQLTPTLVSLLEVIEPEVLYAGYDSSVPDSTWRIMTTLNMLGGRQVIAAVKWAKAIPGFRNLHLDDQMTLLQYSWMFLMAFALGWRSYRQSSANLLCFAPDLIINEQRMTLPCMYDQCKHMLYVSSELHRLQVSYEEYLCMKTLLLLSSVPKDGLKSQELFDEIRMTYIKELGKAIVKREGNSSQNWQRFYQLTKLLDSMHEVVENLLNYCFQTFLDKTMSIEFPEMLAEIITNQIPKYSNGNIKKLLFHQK
# [2] = target: Glucocorticoid receptor (Homo sapiens) (UniProt P04150); test: GR-EFC Redistribution (AID 451; calls by dose curve; further: potency means the concentration at half of the fitted maximal effect); conditions: CHO-K1 GR-EFC translocation, beta-gal luminescence, 2 h
# Method in brief: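 CHO-K1 cells stably expressing nuclear-localized β-gal enzyme acceptor and GR fused C-terminally to the enzyme donor fragment; ligand-driven nuclear translocation restores β-gal by complementation. Compounds titrated up to 46 uM final, 2 h at 37 °C; luminescence read.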
# [3] = target: Mitogen-activated protein kinase 10 (Mus musculus) (UniProt Q61831); test: JNK3 AlphaScreen Assay (AID 530; active means well fitted curve in either direction with a large enough effect, not every such curve was filed as active;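 further: kinase came from lysate of stimulated human HepG2 cells; signal reports phosphorylation of biotinylated GST-cJun 1-79 at Ser73 with 10 µM ATP; series mostly up to about 57 µM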)
# Method in brief: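 JNK3 came from HepG2 lysates pre-activated with IL-1beta and TNF-alpha and phosphorylated biotinylated GST-cJun (1-79) at 10 uM ATP, pH 7.6, room temperature. Compounds were titrated. AlphaScreen signal used anti-phospho-cJun (Ser73) antibody.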
# [4] = target: 3',5'-cyclic-AMP phosphodiesterase 4B (Homo sapiens) (UniProt Q07343); test: qHTS Assay for Inhibitors of PDE-IV (AID 607; active means well fitted activation curve with a large enough effect in the main read-out, with a control signal flat, not every such curve was filed as active)
# Sequence of 3',5'-cyclic-AMP phosphodiesterase 4B (Homo sapiens) (Q07343 whole entry, looked up): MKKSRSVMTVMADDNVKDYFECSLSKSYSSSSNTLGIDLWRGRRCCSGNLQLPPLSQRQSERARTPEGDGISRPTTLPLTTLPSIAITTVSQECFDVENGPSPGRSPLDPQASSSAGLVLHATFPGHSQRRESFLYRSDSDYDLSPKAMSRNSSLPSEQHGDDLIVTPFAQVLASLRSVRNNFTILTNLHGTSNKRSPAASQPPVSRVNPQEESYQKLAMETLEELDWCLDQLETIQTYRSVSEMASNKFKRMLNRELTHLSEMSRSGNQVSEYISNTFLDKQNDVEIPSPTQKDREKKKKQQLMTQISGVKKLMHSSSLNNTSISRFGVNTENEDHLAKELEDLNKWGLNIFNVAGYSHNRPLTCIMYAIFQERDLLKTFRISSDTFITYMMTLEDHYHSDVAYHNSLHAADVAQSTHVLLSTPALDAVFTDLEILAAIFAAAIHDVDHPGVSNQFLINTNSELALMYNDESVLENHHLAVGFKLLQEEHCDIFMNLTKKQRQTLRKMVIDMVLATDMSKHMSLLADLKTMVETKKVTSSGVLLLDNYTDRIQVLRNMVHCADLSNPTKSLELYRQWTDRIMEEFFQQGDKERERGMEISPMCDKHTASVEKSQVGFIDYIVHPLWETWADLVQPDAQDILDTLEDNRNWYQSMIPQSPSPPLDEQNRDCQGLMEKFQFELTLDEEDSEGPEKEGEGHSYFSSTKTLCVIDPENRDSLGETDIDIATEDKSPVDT
# Method in brief: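 HEK293 ACTOne cells with CNG channel (1000/well), endogenous PDE4; membrane potential dye, compounds up to 22.9 uM final. Fluorescence Ex 535/Em 590; RO 20-1724 (100 uM final) as reference.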
# [5] = target: Cytochrome P450 2C9 (Homo sapiens) (UniProt P11712); test: qHTS Assay for Inhibitors and Substrates of Cytochrome P450 2C9 (AID 883); further: nearly all actives have a fitted effect of over 60% in size; further: potency means the concentration at half of the fitted maximal effect
# Sequence of Cytochrome P450 2C9 (Homo sapiens) (P11712 whole entry, looked up): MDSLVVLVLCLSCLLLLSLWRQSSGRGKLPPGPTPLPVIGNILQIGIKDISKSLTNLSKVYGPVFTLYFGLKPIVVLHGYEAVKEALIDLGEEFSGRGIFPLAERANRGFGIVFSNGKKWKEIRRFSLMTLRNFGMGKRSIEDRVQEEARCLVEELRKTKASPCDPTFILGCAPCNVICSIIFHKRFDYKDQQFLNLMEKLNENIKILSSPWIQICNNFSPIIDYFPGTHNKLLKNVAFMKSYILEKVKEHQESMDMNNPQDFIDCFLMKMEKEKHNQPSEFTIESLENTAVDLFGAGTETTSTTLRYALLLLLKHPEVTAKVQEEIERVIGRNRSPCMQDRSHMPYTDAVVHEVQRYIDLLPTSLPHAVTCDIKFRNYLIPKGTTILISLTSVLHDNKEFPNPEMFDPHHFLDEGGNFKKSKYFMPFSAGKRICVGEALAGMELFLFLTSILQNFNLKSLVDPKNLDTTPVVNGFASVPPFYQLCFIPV
# Method in brief: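 A luminogenic readout tracked human CYP2C9 (10nM) converting deoxyluciferin (100uM, at KM) in 25mM KPO4 during 60 min at 37C with regenerated NADPH. Values normalized to 57uM sulphaphenazole as complete inhibition.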
# [6] = target: Cytochrome P450 3A4 (Homo sapiens) (UniProt P08684); test: qHTS Assay for Inhibitors and Substrates of Cytochrome P450 3A4 (AID 884); further: potency means the concentration at half of the fitted maximal effect; nearly all actives have a fitted effect of over 50% in size
# Sequence of Cytochrome P450 3A4 (Homo sapiens) (P08684 whole entry, looked up): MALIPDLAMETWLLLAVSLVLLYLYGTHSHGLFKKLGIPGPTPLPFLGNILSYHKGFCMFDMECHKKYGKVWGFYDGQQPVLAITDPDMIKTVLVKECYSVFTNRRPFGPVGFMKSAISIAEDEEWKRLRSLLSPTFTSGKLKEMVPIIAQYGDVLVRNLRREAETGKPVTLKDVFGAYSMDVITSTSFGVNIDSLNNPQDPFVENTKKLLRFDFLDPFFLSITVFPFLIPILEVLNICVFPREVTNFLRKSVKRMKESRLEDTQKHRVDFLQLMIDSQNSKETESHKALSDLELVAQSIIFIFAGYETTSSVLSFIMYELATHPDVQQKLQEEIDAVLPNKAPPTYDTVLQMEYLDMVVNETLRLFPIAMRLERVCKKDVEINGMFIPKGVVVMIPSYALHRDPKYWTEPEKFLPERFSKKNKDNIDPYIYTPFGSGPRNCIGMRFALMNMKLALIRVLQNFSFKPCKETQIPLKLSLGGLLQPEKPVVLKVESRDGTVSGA
# Method in brief: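 20 nM human CYP3A4 with 25 uM Luciferin-PPXE (at KM) in 200 mM KPO4, preincubated 10 min with compound; NADPH regeneration started a 60 min RT reaction. Luciferin detected by luminescence, normalized to 57 uM ketoconazole as full inhibition.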
# [7] = target: Cytochrome P450 3A4 (Homo sapiens) (UniProt P08684); test: qHTS Assay for Activators of Cytochrome P450 3A4 (AID 885); further: nearly all actives have a fitted effect of over 65% in size
# Method in brief: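 Human CYP3A4 (20 nM) with Luciferin-PPXE at 25 uM (its KM) in 200 mM KPO4; 10 min compound preincubation, then NADPH regeneration and 60 min reaction at RT. Luciferin read by luminescence; normalized to 57 uM ketoconazole full inhibition.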
# [8] = target: Cytochrome P450 2D6 (Homo sapiens) (UniProt P10635); test: qHTS Assay for Inhibitors and Substrates of Cytochrome P450 2D6 (AID 891); further: nearly all actives have a fitted effect of over 60% in size; further: potency means the concentration at half of the fitted maximal effect;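 on activity change, negative = inhibition: luciferin methyl ether substrate demethylated by CYP2D6 with NADPH regeneration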
# Sequence of Cytochrome P450 2D6 (Homo sapiens) (P10635 whole entry, looked up): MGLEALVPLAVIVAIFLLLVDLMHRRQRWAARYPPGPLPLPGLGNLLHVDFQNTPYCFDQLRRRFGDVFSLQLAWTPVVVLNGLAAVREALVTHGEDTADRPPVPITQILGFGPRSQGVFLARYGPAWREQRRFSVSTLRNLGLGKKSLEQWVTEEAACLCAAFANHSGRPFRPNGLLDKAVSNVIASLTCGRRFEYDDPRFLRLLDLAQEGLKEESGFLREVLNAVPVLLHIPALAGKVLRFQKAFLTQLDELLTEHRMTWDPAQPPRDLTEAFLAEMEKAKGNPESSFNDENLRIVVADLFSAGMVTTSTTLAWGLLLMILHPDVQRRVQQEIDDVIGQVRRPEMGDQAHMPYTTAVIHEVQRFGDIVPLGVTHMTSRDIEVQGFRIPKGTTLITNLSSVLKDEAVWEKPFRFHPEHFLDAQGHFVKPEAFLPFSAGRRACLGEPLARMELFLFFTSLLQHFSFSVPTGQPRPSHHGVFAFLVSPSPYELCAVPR
# Method in brief: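 Human CYP2D6 (5 nM) with 30 uM Luciferin-ME EGE (at Km) in 100 mM KPO4, compound preincubated 10 min, then NADPH regeneration system for 60 min at room temperature. Luciferin read by luminescence; normalized to 1.43 uM quinidine.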
# [9] = target: Cytochrome P450 2C19 (Homo sapiens) (UniProt P33261); test: qHTS Assay for Inhibitors and Substrates of Cytochrome P450 2C19 (AID 899); further: nearly all actives have a fitted effect of over 60% in size; further: potency means the concentration at half of the fitted maximal effect
# Sequence of Cytochrome P450 2C19 (Homo sapiens) (P33261 whole entry, looked up): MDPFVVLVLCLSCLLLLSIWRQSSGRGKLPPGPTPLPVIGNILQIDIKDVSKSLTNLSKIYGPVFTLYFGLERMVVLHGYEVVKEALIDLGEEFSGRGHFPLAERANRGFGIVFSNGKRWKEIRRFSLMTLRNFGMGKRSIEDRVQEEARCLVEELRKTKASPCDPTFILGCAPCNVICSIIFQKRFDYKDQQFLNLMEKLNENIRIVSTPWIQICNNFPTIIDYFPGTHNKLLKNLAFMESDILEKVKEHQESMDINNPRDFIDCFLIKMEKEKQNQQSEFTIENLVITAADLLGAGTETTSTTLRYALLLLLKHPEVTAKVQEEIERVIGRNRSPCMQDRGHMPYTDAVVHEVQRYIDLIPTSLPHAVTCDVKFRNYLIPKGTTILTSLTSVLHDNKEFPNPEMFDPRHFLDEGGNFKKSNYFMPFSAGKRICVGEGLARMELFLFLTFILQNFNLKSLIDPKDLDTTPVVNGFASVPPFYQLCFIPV
# Method in brief: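 NADPH-dependent conversion of Luciferin-H EGE (10uM, at KM) by 5nM enzyme in 50mM KPO4, 60 min at 37C following 10 min compound preincubation. Stopped with luciferin detection buffer; luminescence read after 20 min.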
# [10] = target: DNA dC->dU-editing enzyme APOBEC-3G (Homo sapiens) (UniProt Q9HC16); test: qHTS for inhibitors of Vif-A3G interactions: Validation (AID 588379)
# Sequence of DNA dC->dU-editing enzyme APOBEC-3G (Homo sapiens) (Q9HC16 whole entry, looked up): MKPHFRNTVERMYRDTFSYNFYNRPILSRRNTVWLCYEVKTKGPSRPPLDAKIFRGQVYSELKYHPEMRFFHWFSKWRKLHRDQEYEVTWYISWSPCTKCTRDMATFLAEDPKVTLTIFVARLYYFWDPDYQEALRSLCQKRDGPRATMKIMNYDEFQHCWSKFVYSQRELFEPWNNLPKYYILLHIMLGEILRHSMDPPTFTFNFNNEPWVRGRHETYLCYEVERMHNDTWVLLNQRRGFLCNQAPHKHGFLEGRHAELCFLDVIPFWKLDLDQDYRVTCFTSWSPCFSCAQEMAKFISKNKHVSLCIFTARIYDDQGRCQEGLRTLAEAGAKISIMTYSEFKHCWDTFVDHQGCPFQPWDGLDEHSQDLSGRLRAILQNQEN
# Method in brief: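 HeLa cells stably expressing Vif and A3G-eYFP, 700 cells/well, incubated overnight at 37 deg C, then exposed to compound overnight at 37 deg C. Inhibition of Vif-mediated degradation read as increased yellow fluorescence (Ex 488/Em 500-530) by laser-scanning cytometry.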
# [11] = target: Ubiquitin carboxyl-terminal hydrolase 1 (Homo sapiens) (UniProt O94782); test: Inhibitors of USP1/UAF1: Pilot qHTS (AID 504865); further: potency means the concentration at half of the fitted maximal effect; nearly all actives have a fitted effect of over 35% in size
# Sequence of Ubiquitin carboxyl-terminal hydrolase 1 (Homo sapiens) (O94782 whole entry, looked up): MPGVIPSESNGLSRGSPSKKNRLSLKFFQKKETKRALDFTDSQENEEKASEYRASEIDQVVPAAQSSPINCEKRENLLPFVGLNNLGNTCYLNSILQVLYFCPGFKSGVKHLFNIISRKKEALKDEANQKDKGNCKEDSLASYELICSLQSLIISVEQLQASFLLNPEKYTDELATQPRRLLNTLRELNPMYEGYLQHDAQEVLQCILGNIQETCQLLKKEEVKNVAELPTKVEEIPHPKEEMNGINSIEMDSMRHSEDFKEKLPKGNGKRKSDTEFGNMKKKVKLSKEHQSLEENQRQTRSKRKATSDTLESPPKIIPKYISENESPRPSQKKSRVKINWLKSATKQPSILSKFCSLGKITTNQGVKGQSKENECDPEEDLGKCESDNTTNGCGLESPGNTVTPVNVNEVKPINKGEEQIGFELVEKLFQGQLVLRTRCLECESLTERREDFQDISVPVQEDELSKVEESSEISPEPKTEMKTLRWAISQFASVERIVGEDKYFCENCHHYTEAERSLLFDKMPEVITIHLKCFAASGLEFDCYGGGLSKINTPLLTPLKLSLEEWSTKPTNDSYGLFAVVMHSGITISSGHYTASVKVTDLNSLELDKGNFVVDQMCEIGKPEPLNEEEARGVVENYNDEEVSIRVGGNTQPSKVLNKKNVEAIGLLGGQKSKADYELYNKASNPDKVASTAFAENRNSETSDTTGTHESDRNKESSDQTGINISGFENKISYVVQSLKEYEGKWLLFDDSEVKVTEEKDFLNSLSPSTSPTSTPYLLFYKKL
# Method in brief: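 In 50mM HEPES pH 7.8 containing 0.5mM EDTA, 1mM TCEP, 0.1 mg/ml BSA and 0.01% Tween-20, 1nM USP1/UAF1 is exposed to compound for 15 min, then Ub-Rho (150nM final) is added and fluorescence is read over time.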
structure (smiles),measurement,setting,value
O=C1C[C@H](c2ccccc2)Oc2cc(O)cc(O)c21,Potency,[1],> 46 µM
same,Potency,[2],> 46 µM
same,Potency,[3],inactive
same,Potency,[4],inactive
same,Potency,[5],12.6 µM (active)
same,Potency,[6],12.6 µM (active)
same,Potency,[7],inactive
same,Potency,[8],20 µM (active)
same,Potency,[9],0.631 µM (active)
same,outcome,[10],inactive
CC(C)C[C@@H](CC(=O)N[C@@H](CCC(=O)O)CC(=O)O)NC(=O)[C@@H]1CCCC[C@H]1NC(=O)C[C@H](CCCN)NC(=O)C[C@H](Cc1c[nH]c2ccccc12)NC(=O)[C@@H]1CCCC[C@H]1N,Potency,[2],> 46 µM
same,Potency,[3],inactive
same,Potency,[4],inactive
same,Potency,[5],inactive
same,Potency,[8],inactive
same,Potency,[9],inactive
Cc1ccc(-n2ncc3c(N4CCN(c5ccccc5)CC4)ncnc32)c(C)c1,Potency,[1],> 20.6 µM
CCCC[C@H](CC)CN=C(N)NC(N)=NCCCCCCN=C(N)NC(N)=NC[C@@H](CC)CCCC,Potency,[1],> 20.6 µM
same,Potency,[2],> 20.6 µM
same,Potency,[3],inactive
same,Potency,[4],inactive
same,Potency,[8],3.16 µM (active)
same,Potency,[11],28.2 µM (active)
Cn1c(NCc2ccccc2)nc2c1c(=O)n(Cc1ccc(Br)cc1)c(=O)n2C,Potency,[1],> 20.6 µM
CN[C@@H]1[C@H](O)[C@H](NC)[C@@H]2O[C@]3(O)C(=O)C[C@@H](C)O[C@H]3O[C@@H]2[C@H]1O,Potency,[1],> 46 µM
same,Potency,[3],inactive
same,Potency,[4],inactive
CC1(C)Cc2c(C#N)c(N3CCN(C(=O)c4ccco4)CC3)nc(Cc3ccccc3)c2CO1,Potency,[1],> 20.6 µM
CC(=O)O[C@H]1C(=O)[C@]2(C)[C@H]([C@H](OC(=O)c3ccccc3)[C@@]3(O)C[C@H](OC(=O)[C@@H](O)[C@@H](NC(=O)c4ccccc4)c4ccccc4)C(C)=C1C3(C)C)[C@]1(OC(C)=O)CO[C@@H]1C[C@@H]2O,Potency,[1],> 46 µM
same,Potency,[2],> 46 µM
same,Potency,[3],inactive
same,Potency,[4],inactive
NCCC[C@@H](CC(=O)N[C@@H]1CCNC[C@H]1C(=O)N[C@H](CC(=O)N[C@@H](CCC(=O)O)CC(=O)O)Cc1ccccc1)NC(=O)C[C@H](Cc1c[nH]c2ccccc12)NC(=O)[C@@H]1CCCC[C@H]1N,Potency,[2],> 46 µM
same,Potency,[3],inactive
same,Potency,[4],inactive
same,Potency,[5],inactive
same,Potency,[8],inactive
same,Potency,[9],inactive
OCc1ccncc1.OCc1ccncc1.[Cl][Pt]([Cl])([Cl])[Cl],Potency,[1],> 46 µM
same,Potency,[2],> 9.22 µM
same,"activity change, negative = inhibition",[3],0.578% [at 11.4 µM]
same,Potency,[4],inactive
COc1ccc(C(=O)[C@H]2[C@H]3[C@@H](C(=O)[C@@H]4OC[C@H]3O4)[C@H]3C=Cc4ccccc4N32)c(OC)c1,Potency,[1],> 46 µM
same,Potency,[2],> 46 µM
same,Potency,[3],inactive
same,Potency,[4],inactive
same,Potency,[8],inactive
